# In the library only some 0.92% were active in any assay of this set; here they are far more common.
# MEP2 TOR yeast: alters MEP2-GFP fluorescence in TOR pathway yeast screen; GFP response vs DMSO, % at 10 µM; 330,000 compounds, 0.51% hits; S. cerevisiae MEP2-GFP strain, flow cytometry GFP, 3 h; 100% = DMSO control level;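 active means GFP response versus DMSO above a set limit, roughly screen mean plus 3 SD, cut at about 180% in these data; inconclusive means fewer than 70 cells counted for a yeast strain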;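 further: median GFP fluorescence of the barcode-gated MEP2-GFP cells per well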
# AGP1-GFP MLPCN: modulators of TOR pathway AGP1-GFP in S. cerevisiae | 320,000 compounds, 0.02% hits | GFP response vs DMSO, % at 10 µM | S. cerevisiae AGP1-GFP multiplex flow cytometry, 3 h; GFP as percent of DMSO wells;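 active means GFP response relative to DMSO above a set limit, near screen average plus 3 SD, cut at about 150% in these data; inconclusive means fewer than 70 cells counted for the yeast strain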;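 further: median GFP channel fluorescence of the gated AGP1 strain per well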
# LAP4-GFP MLPCN: modulators of TOR pathway LAP4-GFP in S. cerevisiae | S. cerevisiae LAP4-GFP multiplex, flow cytometry GFP, 3 h; median GFP as percent of DMSO wells | GFP response vs DMSO, % at 10 µM | 320,000 compounds, 0.34% hits | AID 2023;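 active means GFP response vs DMSO above a set limit, about the screen mean plus 3 SD, cut at about 150% in these data; inconclusive means under 70 cell events counted for the yeast strain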
# CIT2-GFP yeast: modulators of TOR pathway CIT2-GFP in S. cerevisiae | S. cerevisiae CIT2-GFP strain, flow cytometry, 3 h; 100 means same as DMSO wells | GFP response vs DMSO, % at 10 µM | 320,000 compounds, 0.065% hits;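 active means GFP response relative to DMSO above a set limit, near the screen mean plus 3 SD, cut at about 150% in these data; inconclusive means Fewer than 70 cells measured for a yeast strain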;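 further: ratio of well median GFP fluorescence to mean of DMSO wells on the plate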
# RPL19A-GFP yeast: modulators of TOR pathway RPL19A-GFP in S. cerevisiae; S. cerevisiae RPL19A-GFP strain, flow cytometry, 3 h; hits give low values; 330,000 compounds, 0.3% hits; percent response vs DMSO, % at 10 µM;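 active means percent response vs DMSO below 50%; inconclusive means fewer than 70 events counted for the yeast strain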;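 further: median channel GFP fluorescence of the barcoded RPL19A-GFP strain; ratio of sample median GFP to plate DMSO average so 100% = DMSO; lower means less RPL19A-GFP as with rapamycin TOR inhibition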
# * hit, by the source's call; i = inactive; u = inconclusive; x = no result given; + = active, no number; ! = not active in a repeat; [ ] = dose if it differs, or a comment.
SMILES,MEP2 TOR yeast,AGP1-GFP MLPCN,LAP4-GFP MLPCN,CIT2-GFP yeast,RPL19A-GFP yeast
COc1cccc(-n2nnc3c(=O)n(CC(=O)Nc4ccc(C)cc4)cnc32)c1,111,101,105,107,104
COc1ccc(NC(=O)c2cc(Cl)ccc2NC(=O)c2ccco2)c(OC)c1,213*[may fluoresce violet],u,78,u,40*[may fluoresce violet]
COc1ccc(CCNC(=O)c2cc3c(=O)n4ccccc4nc3n(CCCN3CCOCC3)c2=N)cc1,104,97,98,101,102
COc1ccccc1CNC(=O)CCC(=O)N1Cc2cccc(OC)c2Oc2ncccc21,171,u,79,u,14*[may fluoresce violet]
O=C(CSc1nnc(CNC(=O)c2cccs2)o1)Nc1ccc(F)cc1F,109,99,99,104,99
CCN(CC)c1ccc(/C=N/NC(=O)c2nnn(-c3nonc3N)c2-c2ccc(C)cc2)cc1,193*[may fluoresce violet],20,81,u,33*[may fluoresce violet]
Cc1onc(-c2ccccc2Cl)c1C(=O)Nc1ccccc1O,104,99,100,105,104
CCCC1=C(C(=O)OCC)C(c2ccncc2)n2ncnc2N1 (stereo unspecified),194*[may fluoresce violet],u,80,u,11*[may fluoresce violet]
Cc1ccc(NC(=S)c2nc3ccccc3[nH]2)cc1,99,91,170*,98,95
O=C(/C=C/c1ccc(Cl)cc1)c1ccc([N+](=O)[O-])o1,279*[may fluoresce violet],u,60,u,42*[may fluoresce violet]
CC(C)(O)CNC(=O)Nc1ccc(Cl)c(Cl)c1,164,u,74,u,30*[may fluoresce violet]
Cc1ccc(S(=O)(=O)Nc2cccnc2Oc2ccc(Cl)cc2)cc1,103,114,111,88,106
O=C(Nc1nnc(-c2ccccc2)o1)c1cc(Cl)sc1Cl,103,99,103,100,102
CCN(CC)c1ccc2cc(-c3nnc(-c4ccccc4)o3)c(=O)oc2c1,95,81,97,83,89
C[C@]12C=CC(=O)C=C1CC[C@@H]1[C@@H]2[C@@H](O)C[C@@]2(C)[C@H]1CC[C@]2(O)C(=O)COC(=O)CCC(=O)O,346*[may fluoresce violet],15,86,u,55
CC(=O)Nc1ccc(Nc2cc(C)nc3c(-c4ccc(Cl)cc4)c(C)nn23)cc1,262*,87,127,102,99
CN(C)c1ccc(N=Cc2nc(-c3ccccc3)oc2O)cc1,84,88,72,93,84
CCOc1cc(N)c(Cl)cc1C(=O)NCC1CN(Cc2ccc(F)cc2)CCO1 (stereo unspecified),94,95,92,101,98
CCN(CC)C(=O)c1ccc2c3c(cccc13)C(=O)N(CCc1ccc(OC)c(OC)c1)C2=O,177*,98,119,103,104
Cc1ccc(/C=N/Nc2nncc(-c3ccccc3)n2)o1,99,100,98,105,97
Cc1oc2cc(O)ccc2c(=O)c1Oc1ccccc1,101,100,104,104,101
Oc1ccc(F)c2cccnc12,103,100,100,108,98
O=[N+]([O-])c1cc(C(F)(F)F)ccc1NCCc1ccccn1,86,76,219*,79,63
CCOc1ccc(S(=O)(=O)Nc2cccc(C(=O)NCC(c3ccccc3)N(C)C)c2)cc1 (stereo unspecified),104,110,104,107,103
CCOc1ccc(/C=N/NC(=O)CNC(=O)c2ccc(S(=O)(=O)N3CCOCC3)cc2)cc1,108,103,93,105,106
SMILES,MEP2 TOR yeast,AGP1-GFP MLPCN,LAP4-GFP MLPCN,CIT2-GFP yeast,RPL19A-GFP yeast
O=C(NCCCN1CCOCC1)c1cccc(S(=O)(=O)N2CCOCC2)c1,+[may fluoresce green],+[may fluoresce green],+[may fluoresce green],+[may fluoresce green],i
CC(=O)CC(c1ccccc1)c1c(O)c2ccccc2oc1=O (stereo unspecified),212*![may fluoresce violet],u,99,u,40*![may fluoresce violet]
O=C(COC(=O)c1cccc(S(=O)(=O)N2CCOCC2)c1)c1ccccc1,308*[may fluoresce violet],15,75,u,53
NNc1nc2c(-c3cccc(C(F)(F)F)c3)nnn2c2ccccc12,400*[may fluoresce violet],21,122,u,48*[may fluoresce violet]
CCCN(C(=O)COC(=O)CSc1ccc([N+](=O)[O-])cc1)C1CCS(=O)(=O)C1 (stereo unspecified),92,88,84,89,87
CN(CC(=O)Nc1cccc(F)c1)C(=O)CNS(=O)(=O)c1ccc(N(C)C)c([N+](=O)[O-])c1,89,93,103,87,90
COc1ccccc1N1CCN(C2CCCN(Cc3cc(F)cc(F)c3)C2)CC1 (stereo unspecified),92,154*,88,92,94
Cc1ccc(SCC(=O)NNC(=O)CCS(=O)(=O)c2ccccc2)cc1,114,107,91,124,104
